Sampled rows, rich in hits. Any-hit rate of the full collection: about 2.2%.
Myeloid diff 2 – induction of myeloid progenitor differentiation, primary screen, cell-based, flow cytometry, MLPCN library; ER-HoxA9 myeloid progenitors, lysozyme-GFP differentiation; calls only at 10 µM; 360,000 compounds, 1% hits; AID 624256, 2012;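 active means normalized GFP-positive differentiation at or above the plate's own cutoff, the solvent-only control mean plus 3 SD; inconclusive means no clear call, values can overlap the other calls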;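 further: cells exposed to compound for four days before flow analysis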
CRFR2-BP antag – antagonists of CRF-BP/CRF-R2 complex, primary screen, cell-based, HEK293, calcium dye fluorescence, uHTS. CRF-induced calcium fluorescence. inhibition, % at 11.8 µM. 350,000 compounds, 0.59% hits. AID 588475, 2011;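 active means inhibition of the ligand-induced calcium signal above about 50% at the single tested concentration, limit read from the data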
Cardiac RTF inh – cardiac RTF calcium sensitivity inhibitors, primary screen, biochemical, IANBD-TnC fluorescence, EC70 calcium; Troponin I, cardiac muscle (Homo sapiens) + Troponin T, cardiac muscle (Homo sapiens) + …; IANBD-labeled cardiac RTF, Ca2+ fluorescence; inhibition, % at 7.15 µM; 340,000 compounds, 0.12% hits;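 active means inhibition above the mean inhibition of all tested compounds plus 3 SD, cut at about 17% in these data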;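 further: assay run at fixed EC70 calcium of 1.6 mM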
RTF Ca sens act – cardiac RTF calcium sensitivity activators, primary screen, biochemical, IANBD-TnC fluorescence, EC20 calcium; 340,000 compounds, 0.24% hits; Troponin I, cardiac muscle (Homo sapiens) + Troponin T, cardiac muscle (Homo sapiens) + …; activation, % at 7.2 µM; IANBD-labeled TnC RTF fluorescence at EC20 calcium; 0% EC20 calcium, 100% full calcium;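 active means activation above the mean over all tested compounds plus 3 SD, cut at about 30% in these data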;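 further: rise in fluorescence read as greater calcium sensitivity of cardiac thin filaments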
CRFBP-R2 agonist – agonists of CRF-BP/CRF-R2 complex, primary screen, cell-based, HEK293, calcium dye fluorescence, uHTS | 350,000 compounds, 0.46% hits | activation, % at 13.2 µM | calcium dye fluorescence (FLIPR); percent of saturating CRF peptide response | AID 588473, 2011 | CRF-binding protein / CRF receptor 2 complex (human);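 active means activation of at least 50%, plus an integration ratio under a set limit after plate pattern correction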
Numbers stand for hits; i = inactive; ? = inconclusive; nt = no result shown; + = active, no number.

SMILES	Myeloid diff 2	CRFR2-BP antag	Cardiac RTF inh	RTF Ca sens act	CRFBP-R2 agonist
COCCNC(=O)CCn1nc(-c2ccc(C)cc2)ccc1=O	i	i	i	i	i
O=C(Cn1nc(C(=O)O)c2ccccc2c1=O)Nc1cc(S(=O)(=O)N2CCCCC2)ccc1Cl	i	i	i	i	i
Cc1nnc(NC(=O)C2CCCN(c3ncccn3)C2)s1 (stereo not drawn)	i	56	i	i	i
Cc1cc(/C=N/NC(N)=S)c(O)c(/C=N/NC(N)=S)c1	i	i	i	166.4	157.2
Cc1cccc(OCCNc2ccc([N+](=O)[O-])cn2)c1	i	i	i	i	i
CC1CCCC(C)N1C(=O)COc1ccc(C(=O)N/N=C/c2ccc(C(=O)O)cc2)cc1 (stereo not drawn)	i	i	i	i	i
O=C(NC(=S)Nc1c(Cl)ccc2nsnc12)c1ccccc1F	?	58.5	i	i	i
CCOC(=O)C1=C(CSc2nc(-c3ccccc3)ccc2C#N)OC(N)=C(C#N)C1c1ccccc1 (stereo not drawn)	+	i	i	i	i
O=C(O)c1ccccc1C(c1ccc(O)cc1)c1ccc(O)cc1	i	i	i	i	i
Cc1cc(C)cc(NC(=O)C2CCCN(c3nccc(C)n3)C2)c1 (stereo not drawn)	i	54	i	i	i
CCOc1cc(/C=C2/SC(=S)N(Cc3ccccc3)C2=O)ccc1O	+	i	i	i	i
Cc1ccccc1S(=O)(=O)Cc1ccc(C(=O)NCCN(C)Cc2ccccc2)o1	+	i	i	i	i
CCOc1nc(N2CCOCC2)nc(N2CCOCC2)n1	+	i	i	i	i
COc1ccc(C(CC(=O)NCc2ccco2)c2ccc(F)cc2)cc1 (stereo not drawn)	i	i	i	i	i
COc1ccc(N(Cc2cc3ccccc3[nH]c2=O)C(=O)C2CCCO2)cc1 (stereo not drawn)	i	i	i	i	i
Cc1ccc2c(c1)N(C)/C(=C/c1cccc[n+]1CCO)S2	+	i	i	i	i
Cc1ccc(OCC(=O)O)c(-n2nc3ccccc3n2)c1	i	i	i	i	i
CCOC(=O)c1sc(NC(=O)CSC(=S)N2CCN(C)CC2)nc1C	i	i	i	i	i
COc1ccccc1NS(=O)(=O)c1cc(C(=O)N2CCCC2)ccc1F	i	79.3	i	i	i
O=c1oc(/C=C/c2ccc([N+](=O)[O-])s2)nc2ccccc12	+	i	i	i	i
Cc1cc(C)cc(NC(=O)Cn2nnc(C(=O)NCc3ccccc3Cl)c2N)c1	i	i	i	i	i
Cc1ccc([C@H]2C(C(=O)O)=C[C@@H](CC3CCCC3)N2S(=O)(=O)c2ccc(C)cc2)cc1	i	i	i	i	i
NC[C@@H]1O[C@H](C23CC4CC(CC(C4)C2)C3)Cc2c1ccc(O)c2O	+	i	i	i	i
Cc1c(C(=O)NCc2cccnc2)oc2ccccc12	i	61.9	i	i	i
COc1ccccc1C1NC=C([N+](=O)[O-])C=C1[N+](=O)[O-] (stereo not drawn)	i	i	i	i	i
SMILES	Myeloid diff 2	CRFR2-BP antag	Cardiac RTF inh	RTF Ca sens act	CRFBP-R2 agonist
CCC/C=C/c1ccc(CN2C(C(C)C)C(=O)N(Cc3cn(Cc4ccco4)nn3)CCS2(=O)=O)cc1 (stereo not drawn)	i	i	nt	nt	i
COc1ccc2ccccc2c1C(O)c1nccn1C (stereo not drawn)	i	i	i	84.2	104.0
Oc1ccc(C[C@@H]2CNCCN2CCc2cccc3ccccc23)cc1	+	i	i	i	i
CCNc1cccc2c1C(=O)N(C)C2=O	i	i	i	46	i
Cn1cc(CN2CCC(C(=O)Nc3cccc(-c4cccc(F)c4)c3)CC2)cn1	i	i	i	i	i
Cc1ccc[n+](Cc2ccc([N+](=O)[O-])cc2)c1	i	i	i	i	i
CC12CCC(C(=O)NCc3ccco3)(OC1=O)C2(C)C (stereo not drawn)	i	i	i	i	i
N#Cc1c(C(F)(F)F)cc(-c2ccco2)nc1SCc1ccccn1	+	i	i	i	i
O=c1c2cc(Br)ccc2nc(-c2ccc(Cl)cc2)n1O	i	i	i	i	73
O=C(Nc1ccncc1)c1cc(C2CCCCN2C(=O)CCCc2ccccc2)on1 (stereo not drawn)	i	nt	nt	nt	nt
CNC(=S)NC1CC2CCCC(C1)N2Cc1ccco1 (stereo not drawn)	i	i	i	i	i
COc1cccc(-c2ccc3ncnc(NCc4cccs4)c3c2)c1	i	54	i	i	i
Cc1cc(SCC(=O)NN)c2cc(Br)ccc2n1	i	i	i	i	i
CCOC(=O)c1sc(-c2ccc(F)cc2)cc1NC(=O)Nc1ccccc1OC	i	i	i	i	89.2
COc1ccc(-c2c(C)nn3c(N4CCCCCC4)cc(C)nc23)cc1OC	i	56	i	i	i
CCOc1ccccc1NC(=O)COC(=O)C1COc2ccccc2O1 (stereo not drawn)	i	95.3	nt	nt	i
CCN1C(=O)/C(=C\C=C\c2ccccc2[N+](=O)[O-])SC1=S	?	69	i	i	i
Cc1ccc(OCc2ccccc2C)c([N+](=O)[O-])n1	+	i	i	i	i
CCC(=O)N1CCc2cc(S(=O)(=O)NCCC(=O)NC3CCCCCC3)ccc21	i	i	i	i	i
O=C(NNC(=O)c1ccc([N+](=O)[O-])o1)c1ccccc1	+	i	i	i	i
N#Cc1c(C(F)(F)F)cc(-c2ccco2)nc1SCc1ccncc1	+	i	i	i	i
O=C(c1cc(-c2ccccc2Cl)nc2ccccc12)N1CCN(c2ccccc2O)CC1	i	i	i	i	i
COc1ccc(N(C(=O)CNC(=O)c2ccco2)C(C(=O)NC2CCCC2)c2ccco2)cc1 (stereo not drawn)	i	i	i	i	i
CCOC(=O)c1ccccc1Nc1cn(C(C)=O)c2ccccc12	+	i	i	i	i
COc1ccc2nc(C)cc(Nc3ccc(C)cc3)c2c1	i	i	i	i	i
COc1ccc(Cl)cc1NC(=O)C(C)NC(c1ccccc1)c1ccccc1 (stereo not drawn)	i	53	i	i	i

Screening data as filed in PubChem.
